# Laboratory results as given in the supplement of paper PMC12819154, “High-throughput peptide-centric local stability assay extends protein–ligand identification to membrane proteins, tissues and bacteria” (Nature Structural & Molecular Biology, 2025).
# Compound: CN[C@@H]1C[C@H]2O[C@@](C)([C@@H]1OC)n1c3ccccc3c3c4c(c5c6ccccc6n2c5c31)C(=O)NC4 [staurosporine]
# Test: log2 fold change of tryptic peptide abundance, ligand vs vehicle (limited proteolysis) (log2 ratio); higher = more trypsin-susceptible (destabilized)
# Details: ligand concentration: 20 uM; sample: K562 cleared lysate; digestion: 4 min, 22 C (HT-PELSA RT4min, Orbitrap Astral)
# UniProt Q14004, sequence (Q14004 whole entry, looked up): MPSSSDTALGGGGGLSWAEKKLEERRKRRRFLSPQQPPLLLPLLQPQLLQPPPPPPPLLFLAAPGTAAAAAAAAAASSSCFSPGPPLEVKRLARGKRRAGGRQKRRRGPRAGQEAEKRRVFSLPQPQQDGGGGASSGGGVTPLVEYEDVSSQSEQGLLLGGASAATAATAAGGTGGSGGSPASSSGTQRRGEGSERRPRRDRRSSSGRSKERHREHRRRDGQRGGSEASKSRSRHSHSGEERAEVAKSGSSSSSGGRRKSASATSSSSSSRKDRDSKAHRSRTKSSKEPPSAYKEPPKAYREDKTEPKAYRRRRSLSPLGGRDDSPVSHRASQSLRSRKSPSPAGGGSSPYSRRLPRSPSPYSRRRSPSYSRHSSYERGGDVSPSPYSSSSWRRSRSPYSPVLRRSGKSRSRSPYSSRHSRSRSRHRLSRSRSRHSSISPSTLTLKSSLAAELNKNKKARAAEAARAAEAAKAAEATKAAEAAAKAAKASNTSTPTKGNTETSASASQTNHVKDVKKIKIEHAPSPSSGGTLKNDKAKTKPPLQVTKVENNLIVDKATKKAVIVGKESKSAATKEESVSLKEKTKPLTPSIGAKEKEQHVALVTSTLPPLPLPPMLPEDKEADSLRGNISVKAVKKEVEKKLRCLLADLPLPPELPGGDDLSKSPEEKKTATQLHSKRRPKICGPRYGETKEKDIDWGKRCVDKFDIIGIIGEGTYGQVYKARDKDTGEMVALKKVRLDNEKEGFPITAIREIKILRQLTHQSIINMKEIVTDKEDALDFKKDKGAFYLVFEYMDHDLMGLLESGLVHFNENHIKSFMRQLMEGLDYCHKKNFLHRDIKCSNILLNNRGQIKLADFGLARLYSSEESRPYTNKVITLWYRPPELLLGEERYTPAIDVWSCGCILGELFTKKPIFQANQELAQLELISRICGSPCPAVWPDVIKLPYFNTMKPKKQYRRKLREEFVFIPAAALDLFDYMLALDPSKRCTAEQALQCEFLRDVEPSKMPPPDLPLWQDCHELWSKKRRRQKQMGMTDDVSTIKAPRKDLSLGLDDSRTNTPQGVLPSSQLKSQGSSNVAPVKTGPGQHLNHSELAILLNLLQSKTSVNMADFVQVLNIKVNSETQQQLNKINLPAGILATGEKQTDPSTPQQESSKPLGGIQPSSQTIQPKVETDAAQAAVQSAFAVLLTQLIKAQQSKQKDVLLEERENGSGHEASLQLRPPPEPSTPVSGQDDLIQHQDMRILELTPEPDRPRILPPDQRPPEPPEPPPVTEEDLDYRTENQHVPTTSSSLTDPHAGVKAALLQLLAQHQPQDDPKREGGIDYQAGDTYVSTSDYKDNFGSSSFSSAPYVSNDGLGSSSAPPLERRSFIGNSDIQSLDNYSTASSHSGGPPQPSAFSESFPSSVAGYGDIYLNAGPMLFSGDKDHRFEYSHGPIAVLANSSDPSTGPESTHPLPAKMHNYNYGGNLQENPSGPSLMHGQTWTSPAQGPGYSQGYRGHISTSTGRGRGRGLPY
# UniProt P15056, sequence (P15056 whole entry): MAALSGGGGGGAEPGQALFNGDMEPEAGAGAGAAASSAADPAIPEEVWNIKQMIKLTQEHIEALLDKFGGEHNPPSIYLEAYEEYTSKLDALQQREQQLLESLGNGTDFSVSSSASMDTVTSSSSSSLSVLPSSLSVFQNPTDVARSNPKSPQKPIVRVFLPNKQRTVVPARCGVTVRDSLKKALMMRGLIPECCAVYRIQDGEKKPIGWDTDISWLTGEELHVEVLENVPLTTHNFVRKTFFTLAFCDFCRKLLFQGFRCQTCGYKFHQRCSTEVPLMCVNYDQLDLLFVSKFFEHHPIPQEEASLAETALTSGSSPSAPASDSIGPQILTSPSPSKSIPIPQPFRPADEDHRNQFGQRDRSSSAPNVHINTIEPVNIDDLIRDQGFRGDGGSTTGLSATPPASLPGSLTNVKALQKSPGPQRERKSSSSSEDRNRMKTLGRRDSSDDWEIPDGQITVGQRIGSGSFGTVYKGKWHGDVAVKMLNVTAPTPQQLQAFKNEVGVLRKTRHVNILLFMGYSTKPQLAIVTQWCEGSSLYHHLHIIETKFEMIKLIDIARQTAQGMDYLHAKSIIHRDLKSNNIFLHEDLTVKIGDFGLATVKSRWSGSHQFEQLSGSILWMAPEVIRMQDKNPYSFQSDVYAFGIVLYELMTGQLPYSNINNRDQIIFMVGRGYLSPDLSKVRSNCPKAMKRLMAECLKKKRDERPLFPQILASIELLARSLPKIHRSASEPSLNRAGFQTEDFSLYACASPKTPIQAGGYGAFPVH
# UniProt P14635, sequence (P14635 whole entry): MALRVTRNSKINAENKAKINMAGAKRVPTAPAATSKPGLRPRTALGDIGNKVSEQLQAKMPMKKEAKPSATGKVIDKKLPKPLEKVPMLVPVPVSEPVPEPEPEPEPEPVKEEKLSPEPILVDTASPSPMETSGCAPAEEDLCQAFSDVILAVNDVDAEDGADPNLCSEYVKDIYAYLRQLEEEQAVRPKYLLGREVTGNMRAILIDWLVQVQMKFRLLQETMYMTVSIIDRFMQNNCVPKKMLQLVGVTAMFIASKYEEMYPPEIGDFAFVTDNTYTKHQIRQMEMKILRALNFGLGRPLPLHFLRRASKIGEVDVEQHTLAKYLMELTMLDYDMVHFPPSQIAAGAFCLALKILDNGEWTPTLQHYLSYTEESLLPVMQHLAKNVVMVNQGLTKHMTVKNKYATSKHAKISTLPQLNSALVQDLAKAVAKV
# UniProt Q00537, sequence (Q00537 whole entry, looked up): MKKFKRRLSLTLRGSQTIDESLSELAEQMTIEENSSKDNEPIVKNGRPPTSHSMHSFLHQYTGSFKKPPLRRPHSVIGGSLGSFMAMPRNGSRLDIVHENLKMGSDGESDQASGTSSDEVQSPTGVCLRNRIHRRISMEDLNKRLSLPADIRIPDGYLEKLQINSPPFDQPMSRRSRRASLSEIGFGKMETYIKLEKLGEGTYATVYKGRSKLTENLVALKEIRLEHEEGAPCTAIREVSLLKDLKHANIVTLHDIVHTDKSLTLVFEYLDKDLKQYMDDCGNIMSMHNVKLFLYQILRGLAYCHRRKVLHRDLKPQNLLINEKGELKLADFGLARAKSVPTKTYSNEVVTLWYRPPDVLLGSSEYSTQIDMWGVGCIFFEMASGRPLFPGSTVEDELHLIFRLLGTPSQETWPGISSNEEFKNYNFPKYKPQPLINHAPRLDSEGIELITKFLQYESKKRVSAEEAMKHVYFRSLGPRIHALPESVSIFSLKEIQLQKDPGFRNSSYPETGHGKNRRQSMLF
# UniProt Q15418, sequence (Q15418 whole entry): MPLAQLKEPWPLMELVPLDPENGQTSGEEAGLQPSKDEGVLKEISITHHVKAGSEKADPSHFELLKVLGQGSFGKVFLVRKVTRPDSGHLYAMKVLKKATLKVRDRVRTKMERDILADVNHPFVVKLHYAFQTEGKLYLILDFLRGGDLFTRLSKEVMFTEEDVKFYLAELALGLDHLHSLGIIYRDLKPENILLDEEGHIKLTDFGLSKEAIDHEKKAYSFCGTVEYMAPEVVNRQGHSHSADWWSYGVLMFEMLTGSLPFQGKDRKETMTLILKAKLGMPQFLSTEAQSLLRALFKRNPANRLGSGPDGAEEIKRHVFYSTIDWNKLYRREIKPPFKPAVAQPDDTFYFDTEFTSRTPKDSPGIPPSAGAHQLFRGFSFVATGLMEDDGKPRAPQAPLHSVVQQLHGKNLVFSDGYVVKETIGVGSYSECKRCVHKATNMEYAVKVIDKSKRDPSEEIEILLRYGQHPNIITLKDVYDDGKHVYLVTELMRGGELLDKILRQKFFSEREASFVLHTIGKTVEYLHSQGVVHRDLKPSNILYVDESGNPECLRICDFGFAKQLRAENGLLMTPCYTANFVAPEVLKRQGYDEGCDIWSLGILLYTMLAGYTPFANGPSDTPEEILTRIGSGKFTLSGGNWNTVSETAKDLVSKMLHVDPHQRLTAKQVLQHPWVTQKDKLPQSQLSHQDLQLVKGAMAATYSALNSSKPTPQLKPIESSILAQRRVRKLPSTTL
# UniProt P10398, sequence (P10398 whole entry): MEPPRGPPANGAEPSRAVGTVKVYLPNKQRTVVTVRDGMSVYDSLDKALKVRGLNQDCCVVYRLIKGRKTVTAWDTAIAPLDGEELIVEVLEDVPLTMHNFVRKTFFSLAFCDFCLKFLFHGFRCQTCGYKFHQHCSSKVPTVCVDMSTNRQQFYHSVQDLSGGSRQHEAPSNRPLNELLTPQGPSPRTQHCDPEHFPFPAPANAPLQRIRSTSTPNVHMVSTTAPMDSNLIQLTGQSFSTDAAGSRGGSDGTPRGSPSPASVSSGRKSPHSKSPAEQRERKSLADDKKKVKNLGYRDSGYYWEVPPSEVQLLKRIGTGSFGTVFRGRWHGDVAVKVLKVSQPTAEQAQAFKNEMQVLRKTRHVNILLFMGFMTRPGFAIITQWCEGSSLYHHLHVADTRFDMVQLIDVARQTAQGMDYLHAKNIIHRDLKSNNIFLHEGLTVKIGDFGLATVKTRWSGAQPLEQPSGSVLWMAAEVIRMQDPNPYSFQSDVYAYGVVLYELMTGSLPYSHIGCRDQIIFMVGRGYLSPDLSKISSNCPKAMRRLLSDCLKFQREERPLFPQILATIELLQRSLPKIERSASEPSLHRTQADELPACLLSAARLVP
# UniProt P19623, sequence (P19623 whole entry): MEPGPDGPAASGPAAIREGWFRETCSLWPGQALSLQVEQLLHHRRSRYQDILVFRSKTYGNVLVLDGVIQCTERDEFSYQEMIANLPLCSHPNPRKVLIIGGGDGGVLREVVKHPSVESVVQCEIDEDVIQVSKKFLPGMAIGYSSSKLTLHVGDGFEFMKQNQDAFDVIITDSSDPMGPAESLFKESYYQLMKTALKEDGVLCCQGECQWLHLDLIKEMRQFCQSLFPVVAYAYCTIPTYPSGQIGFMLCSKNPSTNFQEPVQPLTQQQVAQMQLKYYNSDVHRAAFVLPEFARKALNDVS
row,Target,log2 fold change
1,"ARAF (peptide sequence: IGTGSFGTVFR, peptide start residue: 316) (UniProt P10398)",0.439
2,"CCNB1 (peptide sequence: NVVMVNQGLTK, peptide start residue: 386) (UniProt P14635)",-1.47
3,"UniProt Q9BVG4 (peptide sequence: LISSVDPQFLK, peptide start residue: 53)",-0.658
4,"UniProt Q00537 (peptide sequence: LGEGTYATVYK, peptide start residue: 171)",-2.88
5,"SRM (peptide sequence: AAFVLPEFAR, peptide start residue: 286) (UniProt P19623)",0.362
6,"BRAF (peptide sequence: GYLSPDLSK, peptide start residue: 525) (UniProt P15056)",0.499
7,"MOB2 (peptide sequence: ITDFQFK, peptide start residue: 35) (UniProt Q70IA6)",0.834
8,"UniProt Q15418 (peptide sequence: DILADVNHPFVVK, peptide start residue: 114)",-1.43
9,"XRCC5 (peptide sequence: VDEEQMK, peptide start residue: 326) (UniProt P13010)",-0.825
10,"CEP170 (peptide sequence: SDSEATISR, peptide start residue: 1165) (UniProt Q5SW79)",0.41
11,"UniProt Q14004 (peptide sequence: EGFPITAIR, peptide start residue: 765)",-1.01
